Screening data (PubChem)
Most compounds without a hit are left out; they make up all but 4.8% or so of the library.
SMARCA2 activ = SMARCA2 function activation, primary screen. MG213 cells, MMTV-luciferase reporter, dexamethasone, overnight. activation, % at 9.1 µM. 370,000 tested, 1% active. AID 652017; in the data active means activation above about 7.8%;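 further: 0% = vehicle wells and 100% = reference activator wells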
hcDAF-12 act = activators of H. contortus DAF-12 nuclear receptor; activation, % at 6.8 µM; 370,000 tested, 1.4% active; HEK293 hcDAF-12 lit1-tk-luc reporter, luminescence; 0% DMSO, 100% Δ7-dafachronic acid;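 active means activation above the mean of all tested compounds plus 3 SD, cut at about 5.5% in these data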;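 further: 100% = response to 3 µM Δ7-dafachronic acid high control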
hgDAF-12 ag = agonists of H. glycines DAF-12 nuclear receptor; 370,000 tested, 1.8% active; activation, % at 6.8 µM; HEK293 GAL4-hgDAF12 UAS-luciferase reporter, agonist luminescence; normalized to butyrate control;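 active means activation above a cutoff set at the mean of all screened compounds plus 3 SD, cut at about 10% in these data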;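 further: 0% = DMSO wells and 100% = sodium butyrate wells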
DAX1 inh-1 = inhibitors of DAX1 repression of SF-1 activated StAR promoter. HEK293T StAR-luciferase reporter, SF-1/DAX-1 repression relief. 370,000 tested, 1.1% active. inhibition, % at 6.8 µM;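 active means inhibition above the mean over all tested compounds plus 3 SD, cut at about 3.6% in these data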;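 further: 0% = DAX-1 cells with DMSO and 100% = cells lacking DAX-1 with DMSO; higher inhibition means more luminescence from relief of DAX-1 repression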
ssDAF12 agonist = S. stercoralis DAF-12 activation, primary screen. 370,000 tested, 1% active. HEK293 ssDAF-12/GRIP1 lit1-tk-luc reporter, luminescence; % of 3 µM dafachronic acid response. AID 652126. activation, % at 6.8 µM;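 active means activation above the mean over all tested compounds plus 3 SD, cut at about 0.9% in these data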;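 further: 0% = DMSO-only wells and 100% = 3 µM delta7-dafachronic acid wells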
DAX1 inh-2 = inhibitors of human orphan nuclear receptor DAX1 (NR0B1) | inhibition, % at 6.75 µM | HEK293 Gal4-DAX1 luciferase reporter, luminescence | 340,000 tested, 0.99% active | P51843;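 active means inhibition above the mean over all tested compounds plus 3 SD, cut at about 4.2% in these data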;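 further: 0% = DAX1-transfected cells with DMSO and 100% = empty-vector control cells with DMSO; inhibition shows as a rise in luminescence from relieved DAX1 repression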
Target sequence (P51843 207-470 limits assumed): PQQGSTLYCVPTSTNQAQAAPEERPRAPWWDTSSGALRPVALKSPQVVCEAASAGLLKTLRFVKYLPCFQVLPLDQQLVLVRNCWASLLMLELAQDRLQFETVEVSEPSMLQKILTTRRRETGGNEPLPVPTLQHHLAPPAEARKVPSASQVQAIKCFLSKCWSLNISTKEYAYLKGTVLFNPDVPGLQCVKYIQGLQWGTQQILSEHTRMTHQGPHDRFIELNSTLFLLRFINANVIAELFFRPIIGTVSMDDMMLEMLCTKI
LXR ag = LXR-beta agonism as hcDAF-12 counter-screen; shares compounds with hcDAF-12 act; HEK293 Gal4-LXR tk-luc reporter, luminescence, 24 h; normalized: DMSO 0%, positive control 100%; activation, % at 6.8 µM; 3,400 tested, under 10 active; AID 743027;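 active means mean percent activation of the reporter above a cutoff set as the average over tested compounds plus their standard deviation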
Target sequence (P55055 whole entry, looked up, the tested form may be a part): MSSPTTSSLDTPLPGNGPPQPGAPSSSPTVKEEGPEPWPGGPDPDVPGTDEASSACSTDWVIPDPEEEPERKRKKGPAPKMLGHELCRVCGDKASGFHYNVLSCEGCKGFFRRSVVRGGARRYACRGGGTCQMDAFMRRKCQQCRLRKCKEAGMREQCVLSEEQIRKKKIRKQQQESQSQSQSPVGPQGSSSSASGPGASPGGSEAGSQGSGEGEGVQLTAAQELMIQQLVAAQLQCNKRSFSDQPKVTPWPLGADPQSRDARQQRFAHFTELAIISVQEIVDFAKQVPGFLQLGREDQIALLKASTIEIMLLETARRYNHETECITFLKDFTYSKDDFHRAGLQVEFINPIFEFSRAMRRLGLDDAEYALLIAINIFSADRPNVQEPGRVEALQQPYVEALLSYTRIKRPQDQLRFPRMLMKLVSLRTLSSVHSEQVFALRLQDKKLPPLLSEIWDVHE
hcDAF12 conf = hcDAF-12 agonism, confirmation assay | HEK293 hcDAF-12 lit1-tk-luc reporter, luminescence; % of Δ7-dafachronic acid response | shares compounds with hcDAF-12 act | AID 743032 | activation, % at 6.8 µM | 3,400 tested, 61% active;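 active means mean activation across triplicate tests above the threshold derived from the earlier primary screen, cut at about 5.5% in these data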;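 further: 0% = DMSO only wells and 100% = 3 µM Δ7-dafachronic acid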
The depositor's hits bear a star; . = not tested or not shown.

SMILES	SMARCA2 activ	hcDAF-12 act	hgDAF-12 ag	DAX1 inh-1	ssDAF12 agonist	DAX1 inh-2	LXR ag	hcDAF12 conf
Cc1cc(C)c2sc(NC(=O)c3ccc(N4C(=O)CCC4=O)cc3)nc2c1	2.6	-2.2	1.1	-0.3	-1.4	-2.0	.	.
CCCCCCCCN1C(=O)[C@@H](CC(=O)NCc2ccc(OC)c(OC)c2)C[C@@]2(C(=O)OC)C1=C[C@H](C(C)C)O[C@@H]2C1CC1	-3.1	-2.3	1.9	-0.3	-1.9	.	.	.
COC(=O)c1c(NC(=S)Nc2ccc(F)cc2[N+](=O)[O-])sc2c1CCCCC2	-1.0	9.5*	2.2	-0.8	-0.4	0.6	-0.4	1.7
CCCSc1nnc(-c2ccccc2N)c(=O)[nH]1	0.4	7.1*	8.0	2.9	0.3	3.2	0.7	7.2*
COc1ccccc1NC(=O)NC(=O)c1ccccc1	6.6	11.0*	9.0	0.4	0.7	-0.4	1.0	12.7*
CCc1ccc(N2NC(=O)/C(=C/C=C/c3ccco3)C2=O)cc1	-0.3	7.7*	0.4	0.3	-0.5	-1.0	-0.2	0.6
N/C(=N\OC(=O)c1ccc(Cl)cc1[N+](=O)[O-])c1ccccn1	4.7	8.6*	11.7*	1.1	0.2	3.3	0.7	2.4
CCCCOCCCNC(=O)C[C@H]1C[C@@]2(C(=O)OC)C(=C[C@H](C(C)(C)C)O[C@@H]2C)N(Cc2ccco2)C1=O	-4.7	-2.9	0.4	-1.2	-1.5	.	.	.
Fc1ccc(-c2n[nH]c(=S)n2N=Cc2ccc(OCc3ccccc3)cc2)cc1	0.0	-0.7	4.0	-0.1	-1.3	.	.	.
Cc1c(CC(=O)N[C@H](C(=O)O)C(C)C)c(=O)oc2cc3c(cc12)CCC(C)(C)O3	6.0	6.9*	7.5	1.6	-0.2	0.1	0.9	6.6*
COc1ccc(OC)c(C(=O)COC(=O)c2cccnc2Cl)c1	0.8	-0.2	2.6	-0.3	-0.7	1.9	.	.
COc1ccc(-n2nnnc2SCc2nc3ccccc3s2)cc1	5.9	8.1*	9.4	1.2	1.1*	1.4	1.0	11.2*
COc1ccccc1N1C(=O)CC(N(O)c2ccccc2)C1=O (stereo unspecified)	-1.5	6.7*	0.6	-0.2	-0.4	1.6	-0.3	3.1
O=C1NC(=Nc2ccccc2)S/C1=C/c1cccnc1	-2.9	-0.3	3.4	1.1	-1.3	-0.5	.	.
Cc1ccc2c(Cl)c(C(=O)NCC3CCCO3)sc2c1 (stereo unspecified)	4.7	3.0	7.8	2.9	-0.3	2.8	.	.
O=C(C[n+]1cc(Br)cc2ccccc21)c1ccc(Cl)cc1	-2.3	8.2*	1.2	-0.3	0.0	0.2	-0.1	3.1
Cc1ccc(Nc2nc(N)c3ccccc3n2)cc1Cl	1.2	11.5*	11.5*	3.0	3.6*	0.4	2.2	14.9*
CCOc1ccc2nc(NC(=O)CSc3ccc(Cl)cc3)sc2c1	-1.8	-0.1	4.2	0.3	-0.7	-0.3	.	.
c1ccc2oc(SCc3nc4ccccc4s3)nc2c1	6.0	10.1*	7.9	1.6	1.9*	4.4*	0.8	11.0*
CNc1cc([N+](=O)[O-])ccc1N/C=C/C(=O)c1cccs1	5.9	8.9*	3.1	2.0	0.8	1.4	-0.3	4.7
COC(=O)[C@]12C[C@H](CC(=O)N3CCCCC3)C(=O)N(Cc3ccccc3)C1=C[C@H](COCc1ccccc1)O[C@@H]2C	2.4	-3.1	-2.1	0.0	-1.3	.	.	.
CCCC(=O)N1CCC[C@]2(CC[C@@H](CCC(=O)OCC)O2)C1	-2.0	0.2	9.8	0.4	-0.5	.	.	.
O=C(CSc1nc2cc(Cl)ccc2s1)c1ccco1	6.8	9.7*	3.3	2.5	0.1	2.3	0.1	3.4
CCCCCCCCN1C(=O)[C@@H](CC(=O)NCc2cccc(C(F)(F)F)c2)C[C@@]2(C(=O)OC)C1=C[C@H](C(C)C)O[C@@H]2C1CC1	0.5	-2.3	0.1	0.2	-0.9	.	.	.
CCOC(=O)c1sc(NC(=O)c2ccccc2OCC)nc1C	-0.7	-2.0	-0.9	0.1	-1.4	0.1	.	.
SMILES	SMARCA2 activ	hcDAF-12 act	hgDAF-12 ag	DAX1 inh-1	ssDAF12 agonist	DAX1 inh-2	LXR ag	hcDAF12 conf
CC(=O)Nc1ccc(N/C=C(\C=O)c2nc3ccccc3o2)cc1	-1.1	6.7*	1.3	-0.2	1.0*	-0.3	-0.1	6.7*
CNc1ccc(-c2cccc(C(C)=O)c2)cn1	0.9	0.6	4.7	-0.1	-0.9	.	.	.
N#Cc1ccc(Cn2ccc3ccc(-c4ccc5ccn(C(=O)c6ccccc6)c5c4)cc32)cc1	-3.2	-1.7	1.5	-2.1	-0.6	.	.	.
O=C(O)c1cc(-c2cccc3ccccc23)nc2ccccc12	-3.4	4.6	-0.2	-0.1	-0.6	0.0	.	.
CN1c2ccc(C#CC3CC3)cc2[C@@H]2[C@@H](CCN2C(=O)C2CCOCC2)[C@H]1CO	-2.9	-3.4	1.1	-0.3	-1.5	.	.	.
CC(C)c1[nH]nc2c1C(c1ccccc1)N(Cc1ccccc1)C2=O (stereo unspecified)	-2.3	-0.4	-3.0	0.2	-1.1	.	.	.
C=CCn1c(COc2ccc(C)cc2)nnc1SCC(=O)Nc1ccc(Oc2ccccc2)cc1	-4.3	-1.6	1.0	-1.1	-1.7	.	.	.
COc1ccc2c(c1)[C@@]1(OCCC=C[C@H]1C)C(=O)N2Cc1ccc(F)cc1	-3.1	-1.6	1.3	-0.3	-1.0	.	.	.
CC1(O)C(=O)C2(C)C=CC1C1C(=O)N(c3ccccc3)C(=O)C12 (stereo unspecified)	-4.8	-0.1	-0.5	0.7	-0.8	.	.	.
Cc1ccc(C(=O)NCC(=O)OCc2nc3sc(C)c(C)c3c(=O)[nH]2)cc1	-5.7	-2.9	2.9	1.4	-1.1	.	.	.
Cc1cc(C)cc(N(CC(=O)Nc2ccc(-c3nc4ccc(C)cc4s3)cc2)S(C)(=O)=O)c1	5.7	3.2	9.7	2.8	-0.8	-0.9	.	.
Oc1[nH]c2ccccc2c1N=Nc1ccccc1	5.4	13.4*	10.2	1.9	0.5	1.9	0.7	14.0*
Cc1cccc(N2O[C@H]3C=C[C@@H]2C3)n1	-1.3	9.4*	2.1	0.2	-0.3	.	-0.1	5.6*
C/C(=N\Nc1nc2ccccc2[nH]1)c1ccc(Cl)s1	0.3	1.1	3.2	0.5	0.7	-0.5	.	.
C=CCOc1c(CNc2cccc(C(=O)O)c2)cccc1OCC	-0.4	-0.7	-0.1	0.5	-1.2	0.6	.	.
Cc1ccc2ccc(C3C(=O)c4ccccc4C3=O)nc2c1	4.4	14.9*	14.1*	2.6	1.8*	0.7	2.1	19.0*
